Test results: PubChem BioAssay AID1159580 (chemical genetic matrix, 2015)
Where “and” joins values, the source holds several entries; their conditions need not be identical. Equal values may be shown once. Screen size: about 5,500 compounds; about 2,000 (36%) were called active. Another 18% or so got no clear call; they are omitted. Rule as the data show it: active = normalized growth mostly below about 0.91 (no sharp cut-off); inconclusive = no clear call, values can overlap the other calls; inactive = mostly above about 0.92. The list shows a part of the results.

Assay: chemical genetic growth profiling, strain panel (AID 1159580);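 also: tested at 20 µM; growth read once vehicle control cultures reached saturation at 30 °C; 1 = growth at the plate median or of vehicle wells; lower values mean less growth of the strain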
Details: S. cerevisiae deletion strains, growth OD

Measured: normalized growth

C=CC(C1=CC(=O)C(OC)=CC1=O)c1ccccc1 (configuration not stated)
inactive: locus YAL021C, strain ccr4, stronger effect = lower value 1.04 | locus YBR021W, strain FUR4, stronger effect = lower value 0.922 | locus YBR171W, strain sec66, stronger effect = lower value 0.992 | locus YBR229C, strain ROT2, stronger effect = lower value 0.969 | locus YBR231C, strain swc5, stronger effect = lower value 0.947 | locus YCL029C, strain bik1, stronger effect = lower value 0.948 | locus YCL069W, strain vba3, stronger effect = lower value 0.954 | locus YCR088W, strain abp1, stronger effect = lower value 0.969 | locus YDL005C, strain med2, stronger effect = lower value 1 | locus YDL040C, strain nat1, stronger effect = lower value 1 | locus YDL074C, strain BRE1, stronger effect = lower value 0.781 | locus YDL101C, strain DUN1, stronger effect = lower value 0.94 | locus YDL134C, strain PPH21, stronger effect = lower value 0.944 | locus YDL185W, strain tfp1, stronger effect = lower value 0.948 | locus YDR001C, strain nth1, stronger effect = lower value 0.983 | locus YDR069C, strain doa4, stronger effect = lower value 0.982 | locus YDR150W, strain NUM1, stronger effect = lower value 0.972 | locus YDR334W, strain swr1, stronger effect = lower value 0.999 | locus YDR335W, strain msn5, stronger effect = lower value 0.968 | locus YEL037C, strain rad23, stronger effect = lower value 0.993 | locus YEL061C, strain CIN8 (second series), stronger effect = lower value 0.966 | locus YEL061C, strain CIN8, stronger effect = lower value 0.932 | locus YER016W, strain bim1, stronger effect = lower value 0.985 | locus YER110C, stronger effect = lower value 0.936 | locus YER111C, strain swi4, stronger effect = lower value 0.977 | locus YER155C, strain BEM2, stronger effect = lower value 0.956 | locus YFR010W, strain ubp6, stronger effect = lower value 0.979 | locus YGL078C, strain dbp3, stronger effect = lower value 0.998 | locus YGL167C, strain pmr1, stronger effect = lower value 0.973 | locus YGL227W, strain vid30, stronger effect = lower value 0.963 | locus YGL248W, strain PDE1, stronger effect = lower value 0.947 | locus YGL253W, strain hxk2, stronger effect = lower value 0.92 | locus YGR252W, strain gcn5, stronger effect = lower value 0.854 | locus YHR013C, strain ard1, stronger effect = lower value 0.876 | locus YHR094C, strain hxt1, stronger effect = lower value 0.956 | locus YIL073C, strain SPO22, stronger effect = lower value 0.723 | locus YIL125W, strain kgd1, stronger effect = lower value 0.963 | locus YIR030C, strain dcg1, stronger effect = lower value 0.929 | locus YJL092W, strain hpr5, stronger effect = lower value 0.95 | locus YJL115W, strain asf1, stronger effect = lower value 1 | locus YJL129C, strain trk1, stronger effect = lower value 0.947 | locus YJL134W, strain LCB3, stronger effect = lower value 0.96 | locus YJL154C, strain vps35, stronger effect = lower value 0.999 | locus YJL168C, strain set2, stronger effect = lower value 0.953 | locus YJL187C, strain SWE1 (second series), stronger effect = lower value 0.944 | locus YJR066W, strain TOR1, stronger effect = lower value 0.858
0.852 (inactive) and 0.869 (active): locus YJL095W, strain BCK1, stronger effect = lower value
active: locus YAL013W, strain DEP1, stronger effect = lower value 0.908 | locus YAL026C, strain drs2, stronger effect = lower value 0.853 | locus YAL030W, strain snc1, stronger effect = lower value 0.92 | locus YBL061C, strain skt5, stronger effect = lower value 0.847 | locus YBR009C, strain hhf1, stronger effect = lower value 0.728 | locus YBR023C, strain chs3, stronger effect = lower value 0.85 | locus YBR279W, strain paf1, stronger effect = lower value 0.858 | locus YCL011C, strain gbp2, stronger effect = lower value 0.843 | locus YCL016C, strain dcc1, stronger effect = lower value 0.845 | locus YCL061C, strain MRC1, stronger effect = lower value 0.911 | locus YDL035C, strain GPR1, stronger effect = lower value 0.825 | locus YDL192W, strain arf1, stronger effect = lower value 0.843 | locus YDR101C, strain arx1, stronger effect = lower value 0.854 | locus YDR137W, strain rgp1, stronger effect = lower value 0.616 | locus YDR159W, strain sac3, stronger effect = lower value 0.85 | locus YDR162C, strain NBP2, stronger effect = lower value 0.607 | locus YDR195W, strain ref2 1.32 [resistant] | locus YDR297W, strain sur2, stronger effect = lower value 0.913 | locus YDR318W, strain mcm21, stronger effect = lower value 0.83 | locus YDR388W, stronger effect = lower value 0.907 | locus YDR392W, strain spt3, stronger effect = lower value 0.233 | locus YDR502C, strain sam2, stronger effect = lower value 0.902 | locus YEL003W, strain gim4, stronger effect = lower value 0.823 | locus YER015W, strain faa2, stronger effect = lower value 0.815 | locus YER155C, strain BEM2 (second series), stronger effect = lower value 0.43 | locus YER167W, strain BCK2, stronger effect = lower value 0.747 | locus YGL086W, strain mad1, stronger effect = lower value 0.853 | locus YGL173C, strain kem1, stronger effect = lower value 0.855 | locus YGL240W, strain doc1, stronger effect = lower value 0.708 | locus YGR078C, strain PAC10, stronger effect = lower value 0.734 | locus YGR135W, strain pre9, stronger effect = lower value 0.864 | locus YGR229C, strain SMI1, stronger effect = lower value 0.692 | locus YHR027C, strain rpn1, stronger effect = lower value 0.92 | locus YHR030C, strain SLT2, stronger effect = lower value 0.895 and 0.797 | locus YHR079C, strain IRE1 (second series), stronger effect = lower value 0.908 | locus YHR079C, strain IRE1, stronger effect = lower value 0.824 | locus YHR129C, strain ARP1, stronger effect = lower value 0.88 | locus YHR142W, strain chs7, stronger effect = lower value 0.729 | locus YHR200W, strain rpn10, stronger effect = lower value 0.92 | locus YIL066C, strain RNR3, stronger effect = lower value 0.824 | locus YJL095W, strain BCK1 (second series), stronger effect = lower value 0.873 | locus YJL164C, strain tpk1, stronger effect = lower value 0.77 | locus YJL166W, strain qcr8, stronger effect = lower value 0.686 | locus YJL187C, strain SWE1, stronger effect = lower value 0.855 | locus YJR043C, strain POL32, stronger effect = lower value 0.768
